Data: PubChem BioAssay AID449768 (Vanderbilt High Throughput Screening Facility, 2010)
The whole screen tested about 110,000 compounds, of which about 1,400 (1.3%) were called active.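 Rule for the calls: active = Z score or B-score, a plate-position-corrected score, falls beyond the plate's 99.7% confidence bounds, in either direction; inactive = both scores lie inside the 99.7% bounds.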 What follows is part of a selection rich in actives, with near analogues and random picks from the rest.

These compounds were tested against Sodium-dependent dopamine transporter (Homo sapiens) (UniProt Q01959) (assay: modulators of human DAT uptake with cocaine – cell-based, LLC-PK1 hDAT, [14C]-dopamine uptake, MLSMR, cocaine antagonist project, primary screen (AID 449768;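 note: scored against the spread of the other compound wells on the same plate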)). Settings: LLC-PK1 hDAT cells, [14C]-dopamine uptake with cocaine IC80; at 10 µM; actives deviate in either direction.
Sodium-dependent dopamine transporter (Homo sapiens), sequence (Q01959 whole entry, looked up): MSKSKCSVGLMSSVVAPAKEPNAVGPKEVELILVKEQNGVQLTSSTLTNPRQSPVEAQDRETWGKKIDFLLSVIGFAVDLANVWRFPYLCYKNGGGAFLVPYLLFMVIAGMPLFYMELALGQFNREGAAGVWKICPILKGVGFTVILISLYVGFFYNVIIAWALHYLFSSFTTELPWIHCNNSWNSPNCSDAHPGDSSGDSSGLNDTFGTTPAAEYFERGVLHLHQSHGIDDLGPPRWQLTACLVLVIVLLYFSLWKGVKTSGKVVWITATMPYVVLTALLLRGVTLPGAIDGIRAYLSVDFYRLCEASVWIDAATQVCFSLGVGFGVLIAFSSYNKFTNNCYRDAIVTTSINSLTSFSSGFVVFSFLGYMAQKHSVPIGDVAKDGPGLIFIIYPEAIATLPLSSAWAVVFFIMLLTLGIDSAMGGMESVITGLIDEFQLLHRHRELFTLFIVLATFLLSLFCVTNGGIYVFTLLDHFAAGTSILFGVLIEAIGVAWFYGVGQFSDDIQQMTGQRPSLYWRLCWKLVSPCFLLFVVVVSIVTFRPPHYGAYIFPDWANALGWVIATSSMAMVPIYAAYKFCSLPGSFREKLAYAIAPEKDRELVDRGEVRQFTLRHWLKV
In the case of `CC(C)CC(CO)N1CCN(C(=O)c2ccc(Cl)cc2Cl)CCC1=O` (configuration not stated), the B-score is reported as -0.933 (inactive).
For `C=CCOC(=O)C1=C[C@H](c2ccc(Br)cc2)C[C@H](OCCCCO)O1`, the B-score was -0.239 (inactive).
With `CN1CCN(C(=O)C2=C[C@H](c3ccc4c(c3)OCO4)C[C@H](OCc3ccc(CO)cc3)O2)CC1` the B-score was 0.0245 (inactive).
For `CNC(=O)c1ccc2nc(NC(C)=O)sc2c1`, the B-score was -0.144 (inactive).
`COC(=O)c1ccccc1NC(=O)c1ccccc1NS(C)(=O)=O` was tested, and the B-score was 0.686 (inactive).
`C#CCOCCOCCOCCNc1nc(N2CCN(C(=O)C([C@@H](C)CC)n3cc(C(N)COC(=O)C(F)(F)F)nn3)CC2)nc(N2CCN(C(=O)[C@H](Cc3ccc(O)cc3)n3cc(C(N)[C@H](C)CC)nn3)CC2)n1` (some centres not stated) was tested, and the B-score was -0.939 (inactive).
`COC(C[C@@H](O)C[C@@H](O)[C@H](C)OCc1ccccc1)OC` was tested, and the B-score was -0.417 (inactive).
In the case of `O=C(O)c1ccccc1NC(=S)NC(NC(=O)c1ccccc1[N+](=O)[O-])C(Cl)(Cl)Cl` (configuration not stated), the B-score is reported as -2.89 (active).
With `CCOc1cc(-c2noc(CCC(=O)N3CCOCC3)n2)ccc1OC` the B-score was 2.65 (active).
For `O=C1N[C@H](Cc2ccccc2)C(=O)N[C@H]1Cc1cn(S(=O)(=O)c2ccccc2)c2ccccc12`, the B-score was -1.21 (inactive).
For `CCOc1cc2[nH]c(=O)n(CCC(=O)NCc3ccc(OC)cc3)c(=O)c2cc1OCC`, the B-score was -0.216 (inactive).
`COC(C[C@H](O)CC(=O)COCc1ccccc1)OC` was tested, and the B-score was -0.106 (inactive).
`NCCCC[C@@H]1NC(=O)[C@H](CCC(=O)O)NC(=O)c2cc([N+](=O)[O-])cc(I)c2NCC[C@@H](C(N)=O)NC1=O` was tested, and the B-score was -0.534 (inactive).
`CCOC(=O)c1c(C2CC2)csc1NC(=O)CSCc1c(C)noc1C` was tested, and the B-score was 0.395 (inactive).
In the case of `O=C(NCC1CC1)c1onc(CSc2ccccc2)c1C(=O)NCC1CC1`, the B-score is reported as 1.29 (inactive).
For `COC(=O)CCCC1=CC2=CC(=O)C(C)(OC(=O)c3cccs3)C(=O)C2=CN1CC1CC1` (configuration not stated), the B-score was -0.726 (inactive).
For `COC(=O)Nc1c(C)n(C)n(-c2ccccc2)c1=O`, the B-score was 0.348 (inactive).
In the case of `Cc1nnc(NC(=O)CCCOc2ccccc2)s1`, the B-score is reported as -9.48 (active).
In the case of `CC1(c2nnc(-c3ccncc3)o2)CC(c2cccnc2)=NO1` (configuration not stated), the B-score is reported as -0.313 (inactive).
With `CC(=O)c1sc(NC(=O)c2cccc3ccccc23)nc1C` the B-score was 1.43 (inactive).
For `O=C(Nc1nc2ccc(S(=O)(=O)N3CCCC3)cc2s1)C1CCCO1` (configuration not stated), the B-score was 2.39 (active).
`Cc1c(C(=O)CN2CCOCC2)[nH]c2ccccc12` was tested, and the B-score was -1.19 (inactive).
For `Nc1nnc(SCCN2C(=O)c3ccccc3S2(=O)=O)s1`, the B-score was 2.06 (active).
In the case of `CCOC(=O)c1c(NC(=O)C(C)Sc2c[nH]c3ccccc23)sc2c1CCC2` (configuration not stated), the B-score is reported as -0.485 (inactive).
In the case of `CCOC(=O)c1ccc(NC(=O)c2c(N)n(C)c(=O)[nH]c2=O)cc1`, the B-score is reported as -0.175 (inactive).
`C[C@@H]1NC(=O)c2cc([N+](=O)[O-])cc(F)c2NCCC[C@@H](C(N)=O)NC(=O)[C@H](CC(N)=O)NC1=O` was tested, and the B-score was -0.649 (inactive).
For `CC(=O)Nc1ccc(NC(=O)CSCc2cnn(-c3ccccc3)c2-n2cccc2)cc1`, the B-score was 0.28 (inactive).
`C=C1C2C[C@H](O)C(C)(C)[C@@]2(O)[C@H](O)C[C@]23C[C@@](C)(O)[C@H](CC[C@H]12)[C@H]3O` (some centres not stated) was tested, and the B-score was -0.371 (inactive).
`CCOc1cc(C(=O)N2CCc3cc(OC)c(OC)cc3C2)ccc1OC(F)F` was tested, and the B-score was 0.798 (inactive).
In the case of `COc1cc(C2C(C(=O)c3ccc(C)o3)=C(O)C(=O)N2CCc2ccccc2)ccc1O` (configuration not stated), the B-score is reported as -5.4 (active).
For `CCN(CC)C(=O)CSc1ncnc2c1cnn2-c1ccccc1`, the B-score was 3.2 (active).
In the case of `CCN1C(=O)N[C@@H](c2ccccc2)C(C(=O)OC)=C1C`, the B-score is reported as -0.748 (inactive).
For `NC(=O)CC(NC(=O)Cc1cccc2ccccc12)c1ccc(NCc2cc(F)ccc2F)c([N+](=O)[O-])c1` (configuration not stated), the B-score was 0.0495 (inactive).
With `COC(=O)CNC(=O)c1ccccc1[N+](=O)[O-]` the B-score was -0.561 (inactive).
For `O=C(Cn1cnc2c(nnn2Cc2ccc(F)cc2)c1=O)NCc1ccc2c(c1)OCO2`, the B-score was -8.17 (active).
`C=CCC1(C(=O)N(C)Cc2ccccc2)CCN(C(=O)OC(C)(C)C)CC1` was tested, and the B-score was 1.32 (inactive).
In the case of `COc1ccc(SCCN2CCN(CC(C)C)CCC2=O)cc1`, the B-score is reported as -0.972 (inactive).
`CCCC[C@@H]1CN=C(N)N1CCCC` was tested, and the B-score was 0.44 (inactive).
For `CCc1nnc(SCc2cccc(F)c2)nc1CC`, the B-score was -0.0254 (inactive).
For `CC1(C)OC(=O)N2CCc3ccccc3C21C` (configuration not stated), the B-score was -8.52 (active).
In the case of `O=C(c1ccccc1)c1cc(-c2ccccn2)c(N2CCOCC2)s1`, the B-score is reported as 1.13 (inactive).
`COc1ccc(NC(=O)ON=C2c3ccccc3-c3ccccc32)cc1` was tested, and the B-score was 3.84 (active).
In the case of `Nc1nonc1-c1nc2ccccc2n1Cc1ccc(F)cc1`, the B-score is reported as -0.103 (inactive).
For `O=C(Nc1cccc2ccccc12)N1CCN(Cc2ccc3c(c2)OCO3)CC1`, the B-score was 0.465 (inactive).
In the case of `CCOC(=O)c1sc(=S)n2c1[nH]c(=O)c1ccc(C(=O)OC)cc12`, the B-score is reported as 0.185 (inactive).
In the case of `COC(=O)CCCC1=CC2=CC(=O)C(C)(OC(=O)c3cccs3)C(=O)C2=CN1c1cccc(C#N)c1` (configuration not stated), the B-score is reported as -2.03 (inactive).
`COCCN1C(=O)N[C@@H](c2ccccc2)C(C(=O)OC)=C1C` was tested, and the B-score was -0.275 (inactive).
With `O=C1N[C@@H](Cc2ccccc2)C(=O)N2[C@@H]3N(S(=O)(=O)c4ccc(F)cc4)c4ccccc4[C@]3(Br)C[C@@H]12` the B-score was 1.04 (inactive).
In the case of `C=CCSc1nnc2c(n1)-c1cccc3cccc-2c13`, the B-score is reported as 0.0257 (inactive).
`COc1ccccc1NC(=O)CSc1nnc(-c2ccoc2C)n1CCc1ccccc1` was tested, and the B-score was 2.44 (active).
In the case of `COC(=O)C1(S(=O)(=O)C2(C(=O)OC)CCCC2)CCCC1`, the B-score is reported as -2.03 (active).
`C1=C(CCNc2ncnc3c2cnn3-c2ccccc2)CCCC1` was tested, and the B-score was 1.22 (inactive).
`COC(C/C=C/C(=O)[C@@H](C)OCc1ccccc1)OC` was tested, and the B-score was 0.0548 (inactive).
In the case of `CCO[C@@H]1OC(C(=O)NCc2nc3ccccc3[nH]2)=C[C@H](C2CCCCC2)[C@H]1CCCO`, the B-score is reported as 0.35 (inactive).
In the case of `O=c1[nH]snc1-c1c(Cl)cccc1Cl`, the B-score is reported as 1.69 (inactive).
With `NC(=O)C1=C[C@@H](c2csc3ccccc23)C[C@@H](OCc2ccc(CO)cc2)O1` the B-score was 0.21 (inactive).
`C=CC(COCc1ccccc1)N(Cc1ccccc1)S(=O)(=O)c1ccccc1Br` (configuration not stated) was tested, and the B-score was -0.104 (inactive).
